# ChEMBL document CHEMBL2218924, “A broad activity screen in support of a chemogenomic map for kinase signalling research and drug discovery” (Biochem J, 2013)
# Assays:
# [1] = target: Serine/threonine-protein kinase SIK1 (Homo sapiens) (UniProt P57059); conditions: at 10 µM
# [2] = target: SRSF protein kinase 1 (Homo sapiens) (UniProt Q96SB4); conditions: at 1 µM
# [3] = target: SRSF protein kinase 1 (Homo sapiens) (UniProt Q96SB4); conditions: at 10 µM
# [4] = target: SRSF protein kinase 2 (Homo sapiens) (UniProt P78362); conditions: at 10 µM
# Sequence of SRSF protein kinase 2 (Homo sapiens) (P78362 whole entry, looked up): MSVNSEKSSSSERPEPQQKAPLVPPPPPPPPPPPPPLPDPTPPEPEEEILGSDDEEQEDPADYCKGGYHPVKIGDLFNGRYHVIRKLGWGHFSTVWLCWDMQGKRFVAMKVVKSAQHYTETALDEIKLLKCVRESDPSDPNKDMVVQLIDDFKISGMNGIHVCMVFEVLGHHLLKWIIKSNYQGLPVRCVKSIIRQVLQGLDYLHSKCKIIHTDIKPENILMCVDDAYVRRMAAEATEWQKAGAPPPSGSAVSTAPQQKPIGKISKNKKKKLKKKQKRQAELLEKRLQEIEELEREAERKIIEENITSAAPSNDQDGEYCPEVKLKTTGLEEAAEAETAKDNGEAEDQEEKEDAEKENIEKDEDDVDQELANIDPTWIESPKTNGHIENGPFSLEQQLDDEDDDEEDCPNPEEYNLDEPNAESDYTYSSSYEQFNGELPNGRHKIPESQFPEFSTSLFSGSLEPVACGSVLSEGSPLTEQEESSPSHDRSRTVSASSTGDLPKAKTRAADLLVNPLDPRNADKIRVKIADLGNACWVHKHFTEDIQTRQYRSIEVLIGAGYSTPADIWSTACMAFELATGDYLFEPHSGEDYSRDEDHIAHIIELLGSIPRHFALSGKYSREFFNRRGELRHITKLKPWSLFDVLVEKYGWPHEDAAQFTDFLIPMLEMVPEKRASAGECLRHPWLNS
# [5] = target: Serine/threonine-protein kinase 33 (Homo sapiens) (UniProt Q9BYT3); conditions: at 1 µM
# Sequence of Serine/threonine-protein kinase 33 (Homo sapiens) (Q9BYT3 whole entry, looked up): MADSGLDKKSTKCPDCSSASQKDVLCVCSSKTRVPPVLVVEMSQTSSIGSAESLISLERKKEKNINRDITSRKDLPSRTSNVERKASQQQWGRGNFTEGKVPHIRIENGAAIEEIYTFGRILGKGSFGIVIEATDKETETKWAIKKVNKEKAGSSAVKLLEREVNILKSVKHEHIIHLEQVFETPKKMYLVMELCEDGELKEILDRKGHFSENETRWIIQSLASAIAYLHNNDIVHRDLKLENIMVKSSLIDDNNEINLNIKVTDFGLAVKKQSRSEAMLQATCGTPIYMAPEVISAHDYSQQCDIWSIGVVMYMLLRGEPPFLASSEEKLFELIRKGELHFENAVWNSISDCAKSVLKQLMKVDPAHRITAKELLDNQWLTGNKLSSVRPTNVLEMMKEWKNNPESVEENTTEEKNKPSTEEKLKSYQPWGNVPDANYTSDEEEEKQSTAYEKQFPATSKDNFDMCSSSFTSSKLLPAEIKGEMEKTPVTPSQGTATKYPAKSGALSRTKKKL
# [6] = target: Serine/threonine-protein kinase 33 (Homo sapiens) (UniProt Q9BYT3); conditions: at 10 µM
# [7] = target: Serine/threonine-protein kinase PLK2 (Homo sapiens) (UniProt Q9NYY3); conditions: at 10 µM
# Sequence of Serine/threonine-protein kinase PLK2 (Homo sapiens) (Q9NYY3 whole entry, looked up): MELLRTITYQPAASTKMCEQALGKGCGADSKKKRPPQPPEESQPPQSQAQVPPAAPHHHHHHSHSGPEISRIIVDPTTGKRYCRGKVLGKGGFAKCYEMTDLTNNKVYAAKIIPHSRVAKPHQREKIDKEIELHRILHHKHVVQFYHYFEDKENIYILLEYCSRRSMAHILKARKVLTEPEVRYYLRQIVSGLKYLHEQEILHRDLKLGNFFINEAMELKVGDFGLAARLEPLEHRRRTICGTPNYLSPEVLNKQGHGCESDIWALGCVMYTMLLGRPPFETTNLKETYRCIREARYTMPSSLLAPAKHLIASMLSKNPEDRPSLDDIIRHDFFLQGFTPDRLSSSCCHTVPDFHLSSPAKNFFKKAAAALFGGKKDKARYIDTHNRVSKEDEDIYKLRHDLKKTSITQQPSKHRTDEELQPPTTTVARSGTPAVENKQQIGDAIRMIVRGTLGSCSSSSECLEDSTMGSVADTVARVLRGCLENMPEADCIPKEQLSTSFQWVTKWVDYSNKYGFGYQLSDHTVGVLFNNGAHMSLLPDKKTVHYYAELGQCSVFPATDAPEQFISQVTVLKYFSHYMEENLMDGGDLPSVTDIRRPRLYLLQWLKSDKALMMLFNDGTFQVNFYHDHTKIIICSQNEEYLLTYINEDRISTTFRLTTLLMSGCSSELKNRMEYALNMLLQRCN
# [8] = target: Tyrosine-protein kinase SYK (Homo sapiens) (UniProt P43405); conditions: at 1 µM
# [9] = target: Tyrosine-protein kinase SYK (Homo sapiens) (UniProt P43405); conditions: at 10 µM
# [10] = target: T1, Mitogen-activated protein kinase kinase kinase 7 (Homo sapiens) (UniProt O43318); conditions: at 1 µM
# T1 sequence (whole entry): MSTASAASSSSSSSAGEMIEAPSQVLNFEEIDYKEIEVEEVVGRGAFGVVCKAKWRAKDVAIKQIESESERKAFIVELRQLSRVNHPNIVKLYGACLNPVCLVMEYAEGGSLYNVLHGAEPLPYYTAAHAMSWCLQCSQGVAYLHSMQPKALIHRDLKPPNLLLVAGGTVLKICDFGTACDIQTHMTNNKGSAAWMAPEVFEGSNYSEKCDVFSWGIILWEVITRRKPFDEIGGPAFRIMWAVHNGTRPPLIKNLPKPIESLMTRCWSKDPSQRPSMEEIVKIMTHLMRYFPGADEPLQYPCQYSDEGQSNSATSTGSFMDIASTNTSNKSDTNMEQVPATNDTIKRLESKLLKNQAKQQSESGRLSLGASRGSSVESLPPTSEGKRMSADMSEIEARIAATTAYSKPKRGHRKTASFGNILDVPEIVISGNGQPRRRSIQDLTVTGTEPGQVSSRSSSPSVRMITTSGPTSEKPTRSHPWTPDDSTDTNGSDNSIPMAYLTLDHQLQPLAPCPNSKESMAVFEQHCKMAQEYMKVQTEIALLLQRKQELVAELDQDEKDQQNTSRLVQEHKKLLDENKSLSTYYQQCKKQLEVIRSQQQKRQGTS
# [11] = target: T1, Mitogen-activated protein kinase kinase kinase 7 (Homo sapiens); conditions: at 10 µM
# [12] = target: T2, Serine/threonine-protein kinase TAO1 (Homo sapiens) (UniProt Q7L7X3); conditions: at 1 µM
# T2 sequence (whole entry): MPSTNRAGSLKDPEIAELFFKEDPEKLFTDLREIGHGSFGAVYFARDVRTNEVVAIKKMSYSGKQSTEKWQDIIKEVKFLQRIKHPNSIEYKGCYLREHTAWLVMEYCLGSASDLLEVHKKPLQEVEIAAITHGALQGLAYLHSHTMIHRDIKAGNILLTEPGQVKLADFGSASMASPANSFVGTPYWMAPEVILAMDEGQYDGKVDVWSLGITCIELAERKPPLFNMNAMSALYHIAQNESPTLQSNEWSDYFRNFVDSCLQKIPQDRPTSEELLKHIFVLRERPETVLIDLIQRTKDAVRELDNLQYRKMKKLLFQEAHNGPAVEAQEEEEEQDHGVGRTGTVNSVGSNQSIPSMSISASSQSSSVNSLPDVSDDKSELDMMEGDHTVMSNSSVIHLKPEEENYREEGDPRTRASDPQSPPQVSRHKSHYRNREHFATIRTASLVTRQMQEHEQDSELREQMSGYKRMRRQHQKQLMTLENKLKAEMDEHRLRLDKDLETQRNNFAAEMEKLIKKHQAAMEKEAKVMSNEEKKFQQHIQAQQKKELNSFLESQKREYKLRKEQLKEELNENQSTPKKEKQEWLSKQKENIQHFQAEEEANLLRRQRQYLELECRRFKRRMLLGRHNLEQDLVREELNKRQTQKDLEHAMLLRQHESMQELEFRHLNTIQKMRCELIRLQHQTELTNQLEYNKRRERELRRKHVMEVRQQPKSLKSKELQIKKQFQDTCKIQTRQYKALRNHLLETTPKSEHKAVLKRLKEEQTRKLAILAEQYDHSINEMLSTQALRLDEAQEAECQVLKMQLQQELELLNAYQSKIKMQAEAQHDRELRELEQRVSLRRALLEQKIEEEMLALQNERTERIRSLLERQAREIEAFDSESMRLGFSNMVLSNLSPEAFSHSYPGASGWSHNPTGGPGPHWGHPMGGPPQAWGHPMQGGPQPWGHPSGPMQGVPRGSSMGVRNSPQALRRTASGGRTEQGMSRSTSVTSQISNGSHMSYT
# [13] = target: T2, Serine/threonine-protein kinase TAO1 (Homo sapiens); conditions: at 10 µM
# [14] = target: T3, Serine/threonine-protein kinase TAO2 (Homo sapiens) (UniProt Q9UL54); conditions: at 1 µM
# T3 sequence (whole entry): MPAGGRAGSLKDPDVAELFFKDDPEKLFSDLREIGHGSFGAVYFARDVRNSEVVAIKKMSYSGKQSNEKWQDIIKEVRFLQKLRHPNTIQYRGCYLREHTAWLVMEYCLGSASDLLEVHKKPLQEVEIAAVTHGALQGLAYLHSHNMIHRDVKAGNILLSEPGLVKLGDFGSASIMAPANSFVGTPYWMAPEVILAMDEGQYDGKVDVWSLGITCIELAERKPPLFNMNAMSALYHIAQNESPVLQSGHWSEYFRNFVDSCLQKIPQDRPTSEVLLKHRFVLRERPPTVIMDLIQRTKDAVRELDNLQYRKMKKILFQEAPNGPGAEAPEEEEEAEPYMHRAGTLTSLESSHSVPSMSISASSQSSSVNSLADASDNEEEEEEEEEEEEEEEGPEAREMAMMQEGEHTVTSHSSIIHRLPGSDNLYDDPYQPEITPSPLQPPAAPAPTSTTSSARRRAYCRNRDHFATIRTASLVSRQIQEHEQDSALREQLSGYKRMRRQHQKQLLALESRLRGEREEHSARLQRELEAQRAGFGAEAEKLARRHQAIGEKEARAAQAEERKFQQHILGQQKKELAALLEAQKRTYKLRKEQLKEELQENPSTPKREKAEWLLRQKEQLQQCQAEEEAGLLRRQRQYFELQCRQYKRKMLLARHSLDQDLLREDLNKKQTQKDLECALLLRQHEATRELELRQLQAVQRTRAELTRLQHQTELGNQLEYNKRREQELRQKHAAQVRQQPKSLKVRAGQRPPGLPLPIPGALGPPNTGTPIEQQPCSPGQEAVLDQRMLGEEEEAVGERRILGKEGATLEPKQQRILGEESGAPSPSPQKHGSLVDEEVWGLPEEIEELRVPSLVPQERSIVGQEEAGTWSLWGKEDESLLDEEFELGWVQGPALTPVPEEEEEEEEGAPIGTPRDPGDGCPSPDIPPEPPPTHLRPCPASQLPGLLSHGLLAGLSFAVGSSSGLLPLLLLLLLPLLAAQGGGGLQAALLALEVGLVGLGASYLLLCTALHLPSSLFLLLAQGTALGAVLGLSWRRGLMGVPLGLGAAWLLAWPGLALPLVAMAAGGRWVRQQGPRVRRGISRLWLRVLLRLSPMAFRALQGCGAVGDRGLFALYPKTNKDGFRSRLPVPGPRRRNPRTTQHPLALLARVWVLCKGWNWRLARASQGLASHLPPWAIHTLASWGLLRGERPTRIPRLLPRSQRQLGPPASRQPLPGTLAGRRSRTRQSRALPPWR
# [15] = target: T3, Serine/threonine-protein kinase TAO2 (Homo sapiens); conditions: at 10 µM
# [16] = target: T4, Serine/threonine-protein kinase TAO3 (Homo sapiens) (UniProt Q9H2K8); conditions: at 1 µM
# T4 sequence (whole entry): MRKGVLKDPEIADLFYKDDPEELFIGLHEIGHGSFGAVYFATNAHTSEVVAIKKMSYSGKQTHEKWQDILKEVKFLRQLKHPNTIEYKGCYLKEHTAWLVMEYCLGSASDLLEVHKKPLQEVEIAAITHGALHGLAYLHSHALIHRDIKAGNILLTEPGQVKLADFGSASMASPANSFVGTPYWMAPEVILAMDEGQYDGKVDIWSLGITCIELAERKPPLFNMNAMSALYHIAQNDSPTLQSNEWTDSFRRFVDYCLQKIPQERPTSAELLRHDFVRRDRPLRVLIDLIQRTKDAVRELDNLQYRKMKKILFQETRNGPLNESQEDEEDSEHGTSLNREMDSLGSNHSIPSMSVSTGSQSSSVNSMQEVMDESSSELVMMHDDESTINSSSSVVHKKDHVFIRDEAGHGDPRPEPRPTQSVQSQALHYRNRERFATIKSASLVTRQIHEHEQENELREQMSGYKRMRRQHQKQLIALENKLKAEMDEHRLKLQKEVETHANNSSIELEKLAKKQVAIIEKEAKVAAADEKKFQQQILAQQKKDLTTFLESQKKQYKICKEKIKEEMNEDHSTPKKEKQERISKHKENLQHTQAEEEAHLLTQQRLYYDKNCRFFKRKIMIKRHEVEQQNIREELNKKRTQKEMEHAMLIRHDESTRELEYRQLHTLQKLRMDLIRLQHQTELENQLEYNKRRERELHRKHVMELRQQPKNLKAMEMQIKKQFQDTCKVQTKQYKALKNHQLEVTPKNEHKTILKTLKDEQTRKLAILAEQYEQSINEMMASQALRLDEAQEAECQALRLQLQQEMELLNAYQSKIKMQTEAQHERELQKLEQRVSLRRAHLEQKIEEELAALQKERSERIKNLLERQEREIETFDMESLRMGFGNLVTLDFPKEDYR
# [17] = target: T4, Serine/threonine-protein kinase TAO3 (Homo sapiens); conditions: at 10 µM
# [18] = target: T5, Serine/threonine-protein kinase TBK1 (Homo sapiens) (UniProt Q9UHD2); conditions: at 1 µM
# T5 sequence (whole entry): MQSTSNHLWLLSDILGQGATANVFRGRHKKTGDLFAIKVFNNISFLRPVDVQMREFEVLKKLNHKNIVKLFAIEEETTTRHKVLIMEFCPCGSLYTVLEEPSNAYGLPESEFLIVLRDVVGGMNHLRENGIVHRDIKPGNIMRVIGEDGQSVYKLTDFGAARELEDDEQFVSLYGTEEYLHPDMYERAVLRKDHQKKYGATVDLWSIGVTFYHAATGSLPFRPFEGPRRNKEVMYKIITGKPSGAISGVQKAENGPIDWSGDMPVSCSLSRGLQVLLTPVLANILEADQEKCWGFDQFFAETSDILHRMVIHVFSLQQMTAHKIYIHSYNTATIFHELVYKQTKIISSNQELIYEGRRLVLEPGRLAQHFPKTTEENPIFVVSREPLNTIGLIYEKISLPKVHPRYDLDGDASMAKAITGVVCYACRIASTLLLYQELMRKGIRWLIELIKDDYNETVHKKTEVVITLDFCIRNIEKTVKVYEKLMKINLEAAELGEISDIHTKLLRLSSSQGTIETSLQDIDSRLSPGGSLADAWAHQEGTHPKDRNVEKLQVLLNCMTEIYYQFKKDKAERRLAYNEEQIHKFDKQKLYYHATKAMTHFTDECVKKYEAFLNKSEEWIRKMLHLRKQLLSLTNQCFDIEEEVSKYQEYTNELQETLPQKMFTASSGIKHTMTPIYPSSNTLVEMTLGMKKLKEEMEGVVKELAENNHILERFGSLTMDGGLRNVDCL
# [19] = target: SRSF protein kinase 2 (Homo sapiens) (UniProt P78362); conditions: at 1 µM
# [20] = target: Serine/threonine-protein kinase PLK2 (Homo sapiens) (UniProt Q9NYY3); conditions: at 1 µM
# Sequence of SRSF protein kinase 1 (Homo sapiens) (Q96SB4 whole entry): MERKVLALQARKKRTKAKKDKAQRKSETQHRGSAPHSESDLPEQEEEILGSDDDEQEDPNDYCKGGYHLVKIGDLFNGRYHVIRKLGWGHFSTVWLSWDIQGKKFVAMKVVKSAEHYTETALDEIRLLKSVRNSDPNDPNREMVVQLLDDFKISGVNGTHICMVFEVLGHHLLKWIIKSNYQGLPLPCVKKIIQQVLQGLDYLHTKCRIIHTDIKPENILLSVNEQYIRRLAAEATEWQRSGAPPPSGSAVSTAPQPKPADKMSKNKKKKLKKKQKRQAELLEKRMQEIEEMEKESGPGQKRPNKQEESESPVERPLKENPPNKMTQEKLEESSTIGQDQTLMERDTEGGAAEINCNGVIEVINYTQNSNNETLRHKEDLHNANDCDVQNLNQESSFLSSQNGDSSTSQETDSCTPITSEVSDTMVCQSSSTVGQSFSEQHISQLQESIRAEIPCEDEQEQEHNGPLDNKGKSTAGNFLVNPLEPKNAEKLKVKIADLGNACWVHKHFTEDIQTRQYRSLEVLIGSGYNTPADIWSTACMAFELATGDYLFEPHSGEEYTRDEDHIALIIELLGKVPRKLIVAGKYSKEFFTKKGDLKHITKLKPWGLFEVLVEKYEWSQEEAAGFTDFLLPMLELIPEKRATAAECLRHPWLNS
# Sequence of Serine/threonine-protein kinase SIK1 (Homo sapiens) (P57059 whole entry): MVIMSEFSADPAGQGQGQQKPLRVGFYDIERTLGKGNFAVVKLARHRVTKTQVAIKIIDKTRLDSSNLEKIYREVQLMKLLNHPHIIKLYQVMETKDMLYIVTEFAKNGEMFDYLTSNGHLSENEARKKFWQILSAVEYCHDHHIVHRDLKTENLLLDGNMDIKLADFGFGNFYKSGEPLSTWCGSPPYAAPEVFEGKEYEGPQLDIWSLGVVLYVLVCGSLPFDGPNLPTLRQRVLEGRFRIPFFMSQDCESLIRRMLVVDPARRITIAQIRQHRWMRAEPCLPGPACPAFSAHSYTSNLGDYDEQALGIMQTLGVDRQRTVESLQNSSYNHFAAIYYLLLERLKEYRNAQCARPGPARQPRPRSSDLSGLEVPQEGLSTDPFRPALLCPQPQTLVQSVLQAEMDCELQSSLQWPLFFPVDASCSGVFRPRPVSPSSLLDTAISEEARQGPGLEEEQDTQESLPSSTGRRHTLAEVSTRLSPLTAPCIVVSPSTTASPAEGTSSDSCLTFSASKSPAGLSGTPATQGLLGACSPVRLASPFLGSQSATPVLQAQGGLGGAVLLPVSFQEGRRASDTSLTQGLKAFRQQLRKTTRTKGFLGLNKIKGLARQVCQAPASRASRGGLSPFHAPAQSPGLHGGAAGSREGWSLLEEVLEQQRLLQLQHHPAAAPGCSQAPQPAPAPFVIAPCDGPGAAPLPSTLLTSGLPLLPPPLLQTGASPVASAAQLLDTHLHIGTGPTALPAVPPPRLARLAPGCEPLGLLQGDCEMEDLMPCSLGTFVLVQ
SMILES,residual activity [1] [%],residual activity [2] [%],residual activity [3] [%],residual activity [4] [%],residual activity [5] [%],residual activity [6] [%],residual activity [7] [%],residual activity [8] [%],residual activity [9] [%],residual activity [10] [%],residual activity [11] [%],residual activity [12] [%],residual activity [13] [%],residual activity [14] [%],residual activity [15] [%],residual activity [16] [%],residual activity [17] [%],residual activity [18] [%],residual activity [19] [%],residual activity [20] [%]
O=C(c1cc2cc(O)ccc2[nH]1)c1cc2cc(O)ccc2[nH]1,8,81,79,71,83,62,78,82,46,62,23,70,28,80,32,66,22,16,–,–
O=C1Cc2c([nH]c3ccc([N+](=O)[O-])cc23)-c2ccccc2N1,68,105,–,–,–,–,–,–,–,–,–,54,30,–,–,–,–,51,–,–
COc1ccc2c(c1)c(C1=C(c3c[nH]c4ccccc34)C(=O)NC1=O)cn2CCCN(C)C,34,97,56,–,71,22,–,113,69,82,53,–,33,–,28,82,37,59,–,–
O=C(c1ccccc1)c1ccc(N2CCOCC2)cc1O,95,–,–,94,89,98,–,124,93,100,95,–,91,–,–,–,92,91,100,–
CC(C)(C)c1nc2c3ccc(F)cc3c3c(=O)[nH]ccc3c2[nH]1,42,99,–,73,34,24,44,–,–,44,62,56,24,–,–,68,73,15,–,49
O=C(Nc1nc2ccccc2n1CCN1CCOCC1)c1cccc([N+](=O)[O-])c1,73,–,–,74,83,88,–,123,84,78,74,–,–,–,–,–,–,73,79,–
CCCCc1c(-c2ccc(OC)cc2)[nH]c2nccnc12,78,118,106,84,106,–,–,37,39,–,86,48,48,64,82,81,90,61,90,–
Nc1nc(Nc2ccc(S(N)(=O)=O)cc2)nn1C(=O)c1c(F)cccc1F,6,56,7,–,–,76,60,47,11,82,34,15,4,6,2,18,4,72,–,96
N#C/C(=C\c1ccc(O)c(O)c1)C(=O)NCc1ccccc1,1,100,–,–,–,–,–,127,71,–,–,–,–,–,–,–,–,82,–,–
COc1ccc(Cl)cc1NC(=O)Nc1cc(C)nc2ccccc12,134,–,–,86,99,98,–,–,88,98,95,–,–,–,85,95,83,78,94,–
